Six1-Eya2 blk: qHTS Assay for Inhibitors of the Six1/Eya2 Interaction; Homeobox protein SIX1 (Homo sapiens) + Protein phosphatase EYA2 (Homo sapiens), …; AlphaScreen GST-Six1/His-Eya2 binding, biochemical; active compounds read low; activity change, % (no concentration beside the values); 360,000 tested, 0.56% active; AID 651725, 2012; in the data active = activity change below about -65%; inconclusive = mostly about -30% to -63%; note: % is set by controls: 0 for no effect and ±100 for the full control effect
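AlphaScreen luminescence read after one hour at 37 °C in darkness. Pin-transferred compounds met GST-Six1 and His-Eya2 protein (5X stock 250 nM/500 nM) plus glutathione donor and Ni-chelate acceptor beads (5X, 50 ug/mL).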
CtBP-E1A inh: qHTS Assay for Inhibitors of the CtBP/E1A Interaction. AlphaScreen GST-E1A/His-CtBP binding, 1536-well; active compounds read low. CtBP / adenovirus E1A interaction (AlphaScreen). 340,000 tested, 0.49% active. activity change, % (concentration not given with the values); in the data active = activity change below about -65%; inconclusive = mostly about -30% to -63%; note: % is set by controls: 0 for no effect and ±100 for the full control effect
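In 5 uL wells, 23 nL compound meets equimolar GST-E1A and His-CtBP (5X stock 125 nM each) for 2 h, 37 °C. Beads (5X, 50 ug/mL) then 1 h, 37 °C, dark.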
BAZ2B block: qHTS Assay for Inhibitors of BAZ2B; Bromodomain adjacent to zinc finger domain protein 2B (Homo sapiens), Q9UIF8; AlphaScreen BAZ2B-H3K14Ac peptide displacement; Potency, µM (titrated, usually from 114 µM), without a hit: at the top dose activity change, negative = inhibition, most hits filed as inhibitors; 360,000 tested, 4.4% active; AID 504333, 2011; note: potency is the fitted concentration of half-maximal effect; % is set by controls: 0 for no effect and ±100 for the full control effect; nearly all actives have a fitted effect of over 60% in size
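BAZ2B (50 nM) with biotin-H3(5-23)K14Ac peptide (50 nM) in PBS pH 7.4, 0.01% Tween-20, preformed 30 min, then compound 30 min at room temperature; top concentration 110uM. AlphaScreen streptavidin donor/nickel chelate acceptor beads (10 ug/mL final), 20 min dark, signal read.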
G9a inh: qHTS Assay for Inhibitors of Histone Lysine Methyltransferase G9a; Histone-lysine N-methyltransferase EHMT2 (Homo sapiens), Q96KQ7; G9a H3K9 monomethylation, AlphaScreen, 2 h; Potency, µM (series often up to 102 µM), without a hit: top-dose activity, negative = inhibition, actives largely listed as inhibitors; 350,000 tested, 8.8% active; AID 504332, 2011; note: potency is the fitted concentration of half-maximal effect; % is set by controls: 0 for no effect and ±100 for the full control effect; nearly all actives have a fitted effect of over 75% in size
Target sequence (Q96KQ7 913-1193 limits assumed): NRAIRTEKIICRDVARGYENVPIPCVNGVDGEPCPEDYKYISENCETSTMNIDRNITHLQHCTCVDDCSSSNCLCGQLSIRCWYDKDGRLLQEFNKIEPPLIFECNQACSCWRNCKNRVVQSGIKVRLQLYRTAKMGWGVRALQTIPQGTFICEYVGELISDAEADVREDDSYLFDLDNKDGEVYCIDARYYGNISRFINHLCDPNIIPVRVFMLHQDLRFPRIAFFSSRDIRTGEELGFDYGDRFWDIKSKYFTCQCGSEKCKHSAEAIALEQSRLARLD
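Step 1: enzyme (final 20 nM) with compound, 15 min RT. Step 2: substrate peptide 500 nM and SAM 20 uM, 2 h RT. Step 3: anti-H3K9me1 antibody and AlphaScreen beads, 10 min, then plate read.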
HP1b chromo inh: HTS for Inhibitors of HP1-beta Chromodomain Interactions with Methylated Histone Tails; AlphaScreen HP1-beta / biotin-H3K9me3 peptide binding; AID 540317, 2011; 390,000 tested, 0.56% active; Potency, µM (top dose mostly 114 µM), for inactives: at the top dose activity change, negative = inhibition, hits mostly inhibitors; Chromobox protein homolog 1 (Homo sapiens), P83916; note: potency is the fitted concentration of half-maximal effect; nearly all actives have a fitted effect of over 70% in size
Target sequence (P83916 whole entry, looked up): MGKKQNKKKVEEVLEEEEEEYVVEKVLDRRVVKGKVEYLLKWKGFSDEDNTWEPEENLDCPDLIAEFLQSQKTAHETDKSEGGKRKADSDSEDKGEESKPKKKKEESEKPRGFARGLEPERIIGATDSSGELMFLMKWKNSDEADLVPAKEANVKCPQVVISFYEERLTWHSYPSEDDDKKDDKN
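Compound inhibition of the preformed complex between 50 nM HP1-beta and 50 nM biotinylated H3K9me3 peptide was read by AlphaScreen. Buffer was PBS pH 7.4 with 0.01% Tween-20. Incubations ran 30 min at room temperature, with 10 ug/mL donor/acceptor beads.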
JMJD2A Tudor inh: qHTS Assay for Inhibitors of JMJD2A-Tudor Domain; Potency, µM (top dose mostly 114 µM), inactives show at the top dose activity change, negative = inhibition, actives largely listed as inhibitors; 390,000 tested, 4.4% active; Lysine-specific demethylase 4A (Homo sapiens), O75164; AlphaScreen JMJD2A-Tudor / H3K4me3 peptide binding; note: potency is the fitted concentration of half-maximal effect; % is set by controls: 0 for no effect and ±100 for the full control effect; nearly all actives have a fitted effect of over 50% in size
* hit, by the source's call; ? = inconclusive; nt = no result shown; [ ] = dose if it differs, or a comment. A selection: hits, their analogues and other compounds. The true share with any hit is near 10%. Unless noted, calls come from the whole dose curve; as a rule, active = well fitted inhibition curve with a large enough effect; inconclusive = small, poorly fitted or top-dose-only effect; inactive = no such curve, though single readings can be large or run the other way.

SMILES	Six1-Eya2 blk	CtBP-E1A inh	BAZ2B block	G9a inh	HP1b chromo inh	JMJD2A Tudor inh
Cc1n[nH]c(=O)c2c(NC(=O)CSc3nc4ccccc4c(=O)n3C(C)C)oc(C)c12	-9	-8	-35%	56µM*	19%[57 µM]	-11%
COc1ccc(C2(C)NC(=O)N(CC(=O)Nc3ccc(S(=O)(=O)N4CCCC4)cc3)C2=O)cc1 (centres undefined)	-8	1	-16%	6%	15%	-10%
CN(C)c1ccc(C2SCCN2C(=O)c2ccc([N+](=O)[O-])cc2)cc1 (centres undefined)	-21	-28	45µM*	?	?	?
COCCNc1nc(-c2ccccc2CO)c2sc(-c3ccccc3)cc2n1	1	7	nt	nt	nt	nt
O=C(Cc1ccc(Cl)cc1)Nc1ccc(N2CCN(C(=O)c3ccco3)CC2)cc1	-15	-10	-31%	7.9µM*	-15%	25%[11.4 µM]
O=[N+]([O-])c1cc(/C=N/n2c(-c3cccnc3)n[nH]c2=S)ccc1Cl	-19	-2	?	1.3µM*	-8%	40µM*
CCC(c1nnnn1Cc1ccco1)N1CCN(c2cc(Cl)ccc2C)CC1 (centres undefined)	-11	-9	?	10%[59 µM]	?	50µM*
COc1ccc(-c2cc(C)nc3c(-c4ccc(OC)c(OC)c4)c(C)nn23)cc1	nt	nt	20µM*	14µM*	-20%	28µM*
CCn1ncc(Br)c1C(=O)Nc1ccccc1OC	19	15	9%	6%	27%	56µM*
O=C(Cc1ccccc1)Nc1sc2c(c1C(=O)Nc1cccc(Cl)c1)CCCC2	nt	nt	nt	nt	nt	-10%
CNC(=O)C1Cc2c(-c3ccc(Cl)cc3)ccnc2O1 (centres undefined)	0	1	nt	nt	nt	nt
O=C(CN1CCOCC1)OCCCc1ccccc1	-1	4	10%	-50%[2.33 µM]	74%	-8%
N[C@@H](Cc1ccccc1)c1nnc2sc(SCc3ccccc3)nn12	-1	-4	?	7.1µM*	71%	?
O=C(c1ccc2c(c1)CCCC2)N1CCN(c2nc3c(F)cccc3s2)CC1	nt	nt	-18%	-16%[59 µM]	-13%	-12%
CN(C)c1ccc(CN(C(=O)COc2ccccc2)C2CCS(=O)(=O)C2)cc1 (centres undefined)	-14	0	?	?	-8%	-25%
N#CC1=C(N)N(c2ccc(F)cc2)C2=C(C1c1ccc(O)cc1)S(=O)(=O)CC2 (centres undefined)	-13	-9	35µM*	4µM*	40µM*	32µM*
COc1ccc(N2CCN(C(=O)c3cc(-c4ccc(C)c(F)c4)on3)CC2)cc1	nt	nt	8%	17%[59 µM]	21%	-20%
C#CCOCCOCCOCCNc1nc(N2CCN(C(=O)[C@H](C)n3cc(CCC(=O)O)nn3)CC2)nc(N2CCN(C(=O)[C@H](C)n3cc(CCC(=O)O)nn3)CC2)n1	6	8	nt	nt	21%	?
Nc1ccccc1-n1nc2ccc3ccccc3c2n1	93	24	nt	nt	nt	nt
Cc1c(C(=O)N2CCN(S(=O)(=O)c3ccc(F)cc3)CC2)oc2ccccc12	-2	1	0%	50µM*	17%	-15%
Cc1cc(C)cc(CC(=O)N2CCC2(C)C(=O)NS(=O)(=O)c2ccccc2)c1 (centres undefined)	3	9	nt	nt	nt	nt
O=[N+]([O-])c1ccc(Sc2ncc3ccccn23)nc1	-4	nt	-14%	?	44%	-11%
Nc1cccc2c1C(=O)N(CCOc1ccc(F)cc1)C2=O	5	36	45%	124%	149%	103%
N#Cc1cc(S(=O)(=O)c2ccc(Cl)cc2)c(N)[nH]c1=O	3	6	-34%	50µM*	31%	2%
Oc1ccccc1C1C=C(c2ccc3c(c2)OCO3)NC(c2c(F)cccc2Cl)N1 (centres undefined)	nt	nt	nt	nt	10%	?
SMILES	Six1-Eya2 blk	CtBP-E1A inh	BAZ2B block	G9a inh	HP1b chromo inh	JMJD2A Tudor inh
COCCN(C(=O)CSc1nnc(-c2ccc(C(C)(C)C)cc2)n1N)c1c(N)n(CC(C)C)c(=O)[nH]c1=O	-3	-2	5%	40µM*	40%	-4%
Cc1cccc(S(=O)(=O)Nc2nc3ccccc3nc2Nc2ccc3c(c2)OCO3)c1	0	6	?	45µM*	-17%	?
Cc1ccc(NC2CCCN(C(=O)c3cn(C)c4ccccc34)C2)cc1C (centres undefined)	-16	-2	?	?	-14%	25µM*
CC(=O)c1c(C)[nH]c(C(=O)NNC(=O)COc2cc(C)cc(C)c2)c1C	1	2	-26%	50µM*	17%	-14%
COc1ccc(C(=O)NCC(=O)OCc2ccccc2F)cc1	18	12	-13%	-2%[12.7 µM]	20%	-13%
O=C1c2ccccc2S(=O)N1c1cccc(F)c1 (centres undefined)	8	0	nt	nt	nt	nt
C/C(CC1CC(C)OC1=O)=N\NC(N)=S (centres undefined)	7	nt	?	35µM*	-12%	?
c1ccc(CSc2nnc(-c3ccco3)n2Cc2ccco2)cc1	-5	-2	?	50µM*	-1%	-32%
CCOc1cc2[nH]c(=S)n(Cc3ccc(C(=O)NCCN(CC)CC)cc3)c(=O)c2cc1OCC	-24	-25	-20%	35µM*	15%	?
O=C(Cc1ccc(Cl)cc1)Nc1ccc(N2CCCC2)cc1	-8	2	-3%	?	11%	4%
COC(=O)c1c(SC)nc2ccccc2c1OCc1ccc(C)cc1	nt	nt	198%	95%[59 µM]	118%	128%
COc1cccc(CNS(=O)(=O)c2ccc(-n3cnnn3)c(C)c2)c1	4	15	-1%	2%	48%	-8%
Cc1cccc(-c2nc(C#N)c(NCc3ccco3)o2)c1	-3	3	50µM*	45µM*	13%	-22%
Cc1cc(C)c(NC(=O)CSc2nc(=O)n(Cc3ccncc3)c3c2CCC3)c(C)c1	nt	nt	-2%	17%[59 µM]	27%	0%
Cc1oc(-c2ccccc2F)nc1CS(=O)(=O)CC(=O)N1CCOCC1	5	-2	12%	-1%[59 µM]	33%	-9%
Cc1ccc([N+](=O)[O-])cc1-c1ccc(/C=N/NC(=O)CN2CCOCC2)o1	-9	-14	-33%	?	32%	?
